Sfp inh: qHTS Assay for Inhibitors of Bacillus subtilis Sfp phosphopantetheinyl transferase (PPTase). 4'-phosphopantetheinyl transferase ffp (Bacillus subtilis), Q9F4F7. Biochemical Sfp PPTase activity, qHTS. Potency, µM, usual class: inhibitors. 310,000 tested, 3.5% active. AID 1490, 2009;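 further: the enzyme is Sfp with the accession as filed and its product quenches rhodamine fluorescence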
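Buffer: 50 mM Hepes-Na pH 7.6, 10 mM MgCl2, 0.01% Nonidet P-40, 0.01% BSA. Enzyme 15 nM, pre-exposed to compound 15 min; substrates then added and fluorescence change tracked over 30 min.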
TDP1 block: qHTS Assay for Inhibitors of Tyrosyl-DNA Phosphodiesterase (TDP1); Tyrosyl-DNA phosphodiesterase 1 (Homo sapiens), Q9NUW8; recombinant TDP1, AlphaScreen DNA substrate cleavage; Potency, µM (titrated, usually from 130 µM), actives largely listed as inhibitors; 350,000 tested, 0.28% active; AID 485290, 2010; further: nearly all actives have a fitted effect of over 40% in size
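Steps: enzyme plus compound, 15 min RT; add biotin/phosphotyrosine-FITC oligonucleotide (15 nM final), react 5 min; add donor/acceptor beads (10 ug/ml final), 10 min; read AlphaScreen. Tdp1 at 1 nM final.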
HP1b chromo inh: HTS for Inhibitors of HP1-beta Chromodomain Interactions with Methylated Histone Tails; AlphaScreen HP1-beta / biotin-H3K9me3 peptide binding; Potency, µM (doses to about 114 µM), most hits filed as inhibitors; 390,000 tested, 0.56% active; further: nearly all actives have a fitted effect of over 70% in size
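AlphaScreen: HP1-beta (50 nM) preformed 30 min with biotin-H3(1-18)K9me3 peptide (50 nM) in PBS pH 7.4, 0.01% Tween-20. Compound added for 30 min at RT, then streptavidin donor/nickel chelate acceptor beads (10 ug/mL) for 30 min.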
BAZ2B inh: qHTS Assay for Inhibitors of BAZ2B | 360,000 tested, 4.4% active | Potency, µM (top dose mostly 114 µM), actives largely listed as inhibitors | AlphaScreen BAZ2B-H3K14Ac peptide displacement; further: nearly all actives have a fitted effect of over 60% in size
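AlphaScreen displacement of biotin-H3(5-23)K14Ac peptide (50 nM final) from BAZ2B (50 nM final) in PBS pH 7.4, 0.01% Tween-20; complex preformed 30 min RT, then compounds (top 110 uM) 30 min RT, beads 20 min dark.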
JMJD2A Tudor inh: qHTS Assay for Inhibitors of JMJD2A-Tudor Domain. Lysine-specific demethylase 4A (Homo sapiens), O75164. Potency, µM (top dose mostly 114 µM), actives largely listed as inhibitors. AID 504339, 2011. AlphaScreen JMJD2A-Tudor / H3K4me3 peptide binding. 390,000 tested, 4.4% active; further: nearly all actives have a fitted effect of over 50% in size
G9a inh: qHTS Assay for Inhibitors of Histone Lysine Methyltransferase G9a; Histone-lysine N-methyltransferase EHMT2 (Homo sapiens), Q96KQ7; AID 504332, 2011; G9a H3K9 monomethylation, AlphaScreen, 2 h; 350,000 tested, 8.8% active; Potency, µM (top dose mostly 102 µM), most hits filed as inhibitors; further: nearly all actives have a fitted effect of over 75% in size
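G9a (20 nM) preincubated 15 min RT with compounds, then 500 nM biotinylated H3K9 peptide and 20 uM SAM added; 2 h RT reaction. Monomethyl-H3K9 product detected by AlphaScreen with anti-H3K9me1 antibody, streptavidin donor and anti-rabbit IgG acceptor beads.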
A number is an active result; – = inactive; ? = inconclusive; · = not tested or not shown; [ ] = another dose, or the depositor's remark. Sampled rows, rich in hits. Any-hit rate of the full collection: about 12%. The call rests on the fitted dose curve; in most records, active means well fitted curve in the direction sought with a large enough effect; inconclusive means small, poorly fitted or top-dose-only effect, or another doubt; inactive means no such curve, though single readings can be large; an effect the other way counts as inactive or inconclusive.

SMILES	Sfp inh	TDP1 block	HP1b chromo inh	BAZ2B inh	JMJD2A Tudor inh	G9a inh
CC(C)CC(=O)Nc1ccc(C(=O)CN2CCC(C)CC2)cc1	?	–	–	–	–	10µM
COc1ccccc1CNC(=O)C1CCCN(C(=O)c2cnn(-c3ccc(F)cc3)c2-n2cccc2)C1 (configuration not stated)	·	–	–	–	–	?
CCOC(=O)C1=C(c2ccccc2)Nc2ncnn2C1c1ccc(OC)c(OC)c1OC (configuration not stated)	–	–	–	–	–	–
COc1ccc(CCNC(=O)C2CCN(S(=O)(=O)c3c(C)noc3/C=C/c3ccc(C)cc3)CC2)cc1OC	·	–	–	–	–	–
OC1NC(=S)N(c2ccccc2)C1O (configuration not stated)	–	·	–	–	–	·
COc1ccc(/C=C2\SC(=O)NC2=S)cc1OC	25µM	–	?	40µM	79µM	6.3µM
O=C(Cn1cnc2c(cnn2-c2ccc(F)cc2)c1=O)NCc1ccco1	–	–	–	–	–	–
O=C1COc2ccc(-c3cc(-c4ccccc4)c4c(n3)-c3cc(Cl)ccc3OC4)cc2N1	·	–	–	–	–	–
OCCNCCCCOc1ccc(F)cc1	–	–	–	–	–	–
CCOC(=O)C(NC(C)=O)C(=O)Nc1c(C)cccc1C (configuration not stated)	–	–	–	–	–	?
CCOC(=O)c1c(N)sc(C(O)(C(F)(F)F)C(F)(F)F)c1-c1ccccc1	–	–	?	–	?	–
COC(=O)CCCNC(=O)c1ccc(S(=O)(=O)NCc2ccco2)cc1	·	·	–	–	–	–
COc1ccc(CCNC(=O)c2ccc(Cn3c(=O)c4ccccc4n(Cc4cccc(C)c4)c3=O)cc2)cc1OC	·	–	–	–	–	–
CNCc1nc2ccccc2[nH]1	?	–	–	?	?	·
COc1cccc(N=c2oc3ccccc3cc2-c2nc3ccccc3[nH]2)c1	–	–	–	–	32µM	–[12.7 µM]
CCOC(=O)C1CCN(C(=O)Nc2ccc3nc(-c4ccco4)c(-c4ccco4)nc3c2)CC1	14.1µM	35.5µM	39.8µM	11.2µM	79.4µM	1.58µM
CN(C)S(=O)(=O)Nc1cc(Cl)cc(Cl)c1	–	–	–	–	40µM	–
C/C(=N\Nc1nc(-c2ccc(C)cc2C)cs1)c1cc2ccccc2oc1=O	40µM	–	–	–	–	?
COc1ccccc1NC(=O)Nc1ccc(N2CCOCC2)cc1	–	–	–	–	?	32µM
O=C(CCc1ccc(Oc2cc([N+](=O)[O-])cc([N+](=O)[O-])c2)cc1)N1CCCCC1	14µM	–	–	25µM	56µM	?
CC(=O)C1=C(O)C(=O)N(Cc2ccco2)C1c1ccccc1F (configuration not stated)	–	–	–	–	–	–
COc1ccc(CNC(=O)CN2CCN(S(=O)(=O)c3cc(Br)ccc3Br)CC2)cc1OC	·	–	–	–	–	50µM
Cc1c(OCC(=O)NC2CCN(Cc3ccccc3)CC2)ccc2c3c(c(=O)oc12)CCC3	–	–	–	–	–	–
CN(C)C(=N)c1n[nH]nc1SCc1ccccc1	–	–	–	79µM	–	–
COc1ccc(Cl)cc1C(=O)CSc1nc(N)cc(N)n1	–	–	–	–	?	50µM
SMILES	Sfp inh	TDP1 block	HP1b chromo inh	BAZ2B inh	JMJD2A Tudor inh	G9a inh
O=C(c1ccco1)N1CCN(Cc2cccc3ccccc23)CC1	?	–[0.0935 µM]	22µM	20µM	22µM	14µM
O=C(O)c1ccc(-n2cccc2/C=C2/NC(=O)N(c3ccccc3)C2=O)cc1	–	·	16µM	13µM	25µM	8.9µM
COCCn1c(=O)c(-c2ccccc2)nc2cnc(OC)nc21	–	·	·	·	·	–[0.501 µM]
COC(=O)c1ccc(NC(=O)CN(CCc2ccccc2)S(=O)(=O)c2ccc(OC)cc2)cc1	·	–[12.3 µM]	–	–	–	–
O=c1c2ccccc2sn1-c1ccc(S(=O)(=O)N2CCCCC2)cc1	·	–	?	·	8.9µM	·
O=C(CCc1ccccc1)Nc1cc2c3c(c1)CC(=O)N3CCC2	·	–	–	–	–	–
O=S(=O)(NCc1cccnc1)c1ccc2ccccc2c1	–	–[0.0935 µM]	–	–	–	–
CC(C)(C)C1=Nn2c(nnc2-c2ccccc2F)SC1	–	–	–	–	–	–
COC(=O)c1cc(S(=O)(=O)N2CCN(c3cccc(C)c3C)CC2)c[nH]1	–	·	–	?	?	–
O=C(N/N=C/c1ccncc1)c1ccccc1	–	–	–	–	–	–[0.501 µM]
COc1ccc(CCNC(=O)CSc2nc3[nH]c(=O)cc(O)c3s2)cc1	·	–	–	–	–	–[12.7 µM]
NC(=O)Cn1c(=O)n(C2CCCCC2)c(=O)c2c3c(sc21)CCCCC3	50µM	–	–	–	–	–
CCN(CCCC(=O)c1ccc(F)cc1)CCc1ccccc1	–	–	–	–	–	·
CCOC(=O)c1ccc(NC(=O)Nc2ccc3snnc3c2)cc1	·	–	–	–	–	–
COc1cc(CNC(=O)c2cnc(SC)nc2-c2ccccc2)cc(OC)c1OC	·	–	–	–	–	–
CN(C)c1ccc(C(CNC(=O)c2ccccc2F)c2c[nH]c3ccccc23)cc1 (configuration not stated)	–	–	–	?	?	?
CCc1ccc(NCc2cc3ccc(OC)cc3n(CC(=O)Nc3ccc(C(C)C)cc3)c2=O)cc1	·	–	–	?	–	–
O=C(CSCC(=O)OCn1nnc2ccccc2c1=O)Nc1ccc(Cl)cc1	–	–	–	–	–	45µM
CCCc1nnc2n1N=C(c1ccc([N+](=O)[O-])cc1)CS2	–	–	–	–	–	70.8µM
Cc1ccccc1OCC(=O)OCc1cc(=O)n2nc(C3CC3)sc2n1	·	–	–	–	–	–
CC[C@H](C(=O)[C@H](C)[C@H](O)[C@H](C)CCc1ccc(C)c(O)c1C(=O)O)[C@H]1O[C@](CC)([C@@H]2CC[C@@](O)(CC)[C@H](C)O2)C[C@H]1C	–	–[21 µM]	·	·	·	–[21.5 µM]
Nc1c(C(=O)NCc2ccccc2)c2nc3ccccc3nc2n1CCCN1CCOCC1	–	–	–	–	–	–
O=C(CCCCl)NC(=S)Nc1ccc(CN2CCOCC2)cc1	–	–	–	–	–	50µM
NC(=O)/C(=C\c1ccco1)NC(=O)c1ccc(Br)o1	·	·	–	·	–	·
CC(C)Cc1cc(C(=O)Nc2sc3c(c2C#N)CCCC3)no1	–	–	–	–	–	–
COc1ccc(/C=N/OC(=O)Nc2ccccc2OC)cc1	–	–	–	–	–	–
COc1ccc(CCNC(=O)CN2CCC(C)CC2)cc1OC	–	–	?	56µM	?	?
Cc1cccc(-c2nc3ccccc3c(=O)n2NC(=S)N(C)C)c1	31.6µM	–	–	–	89.1µM	8.91µM
CC(=O)Nc1ccc(S(=O)(=O)N2CCN(S(=O)(=O)c3ccc(NC(C)=O)cc3)CC2)cc1	–	·	–	–	–	–
